Experimental data published in publication PMC10668032, “Altered binding affinity of SIX1-Q177R correlates with enhanced WNT5A and WNT pathway effector expression in Wilms tumor”.
In all, about 33,000 sequences were measured (“e-score”: median about -0.05, highest 2% from about 0.38 on). For the sample, the highest values were picked, then their nearest neighbours and some sequences at random.

Target: T1, SIX1-Q177R homeodomain (human, UniProt Q15475 108-198, Q177R)
T1 sequence: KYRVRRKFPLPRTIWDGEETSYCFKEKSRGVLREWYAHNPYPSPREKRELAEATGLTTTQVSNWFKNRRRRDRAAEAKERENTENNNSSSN
Test: universal protein binding microarray; Universal all-10-mer PBM (8x60K, AMADID 030236), 300 nM GST-tagged protein, Alexa Fluor 488 anti-GST; buffer, salt, pH and temperature not stated (as in Berger); high values mean tight binding
Conditions: protein: ivt; tags: N-terminal GST; dsDNA, one strand shown
Method in brief: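 Binding was expressed as 8-mer E-scores calculated with the Universal PBM Analysis Suite. The GST-tagged homeodomains, made by in vitro transcription/translation, were applied in duplicate at 300 nM final concentration to universal 'all 10-mer' protein binding microarrays (8×60K format).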

| Sequence | binding signal [E-score] |
| --- | --- |
| CCCATACA | 0.192 ± 0.0397 |
| CACTACAG | 0.196 ± 0.0315 |
| CGGGTGTA | 0.47551 ± 0.00024 |
| TCACAACA | 0.195 ± 0.0326 |
| CCGACCAC | 0.192 ± 0.0175 |
| ACACCTTG | 0.44 ± 0.00935 |
| ACACGATG | 0.3915 ± 0.00105 |
| CGTGTGGA | 0.159 ± 0.00165 |
| CACTACGA | 0.191 ± 0.00718 |
| GCACCGAA | 0.156 ± 0.0137 |
| GGTGTATA | 0.458 ± 0.0157 |
| CCACCTAC | 0.17 ± 0.0551 |
| ACTGACAC | 0.4777 ± 0.00257 |
| AGTACACG | 0.4259 ± 0.00113 |
| AGTGTGGA | 0.162 ± 0.0186 |
| CCCCCTGA | 0.277 ± 0.0278 |
| ACGTGTCC | 0.347 ± 0.017 |
| ACCCTAGT | 0.269 ± 0.00753 |
| GGGTACAC | 0.443 ± 0.0111 |
| CCTCGACA | 0.218 ± 0.00226 |
| CCCCCATA | 0.192 ± 0.0334 |
| GATACCTA | 0.3275 ± 0.000891 |
| ACCTCGTG | 0.208 ± 0.00536 |
| GTATCAAC | 0.256 ± 0.0174 |

| Sequence | binding signal [E-score] |
| --- | --- |
| CACCGCCC | 0.3 ± 0.0125 |
| CTCGAGTA | 0.164 ± 0.00196 |
| CCCTCGGA | 0.19 ± 0.012 |
| AGAGTGTG | 0.247 ± 0.0115 |
| AATGGTGT | 0.4746 ± 0.00144 |
| GCTGACAC | 0.444 ± 0.00725 |
| AGGGTGTC | 0.4879 ± 0.00164 |
| CTGACCCC | 0.283 ± 0.0439 |
| ATTACACG | 0.435 ± 0.0178 |
| GGGTATAC | 0.262 ± 0.00267 |
| ACCGGTAT | 0.212 ± 0.02 |
| CACCTAGC | 0.168 ± 0.00559 |
| GCTACACC | 0.473 ± 0.00658 |
| AGGGGACA | 0.179 ± 0.0364 |
| CACACCTG | 0.389 ± 0.0159 |
| GGTTAAAC | 0.183 ± 0.0367 |
| ACTCAACA | 0.172 ± 0.00693 |
| AACACGAC | 0.373 ± 0.0147 |
| GAGCACCC | 0.283 ± 0.0502 |
| CTAGCAAA | 0.173 ± 0.0314 |
| CGAACACA | 0.215 ± 0.0469 |
| GTGGATCA | 0.161 ± 0.0203 |
| CCCGCACA | 0.228 ± 0.0266 |
| GTGTTCTA | 0.392 ± 0.00814 |

| Sequence | binding signal [E-score] |
| --- | --- |
| CTGTGTTC | 0.175 ± 0.0413 |
| GTACGACA | 0.297 ± 0.0138 |
| AATCTGAC | 0.17 ± 0.00849 |
| GGGGTGAA | 0.154 ± 0.0542 |
| ATGGAGTC | 0.232 ± 0.0246 |
| CAAGTGTC | 0.379 ± 0.0101 |
| CACCTGAG | 0.183 ± 0.0139 |
| ACACTGCC | 0.429 ± 0.0024 |
| CACACTCC | 0.291 ± 0.0144 |
| TGCACCAA | 0.211 ± 0.0149 |
| GATTGAAC | 0.162 ± 0.0507 |
| ACCCCCCG | 0.329 ± 0.0392 |
| AAGTGGTG | 0.337 ± 0.0139 |
| GTACGCTA | 0.153 ± 0.0129 |
| GATCCCGC | 0.185 ± 0.0357 |
| ACACTGAG | 0.354 ± 0.00682 |
| ACACAATC | 0.178 ± 0.0434 |
| AATAAACA | 0.218 ± 0.0334 |
| GGTATACA | 0.269 ± 0.00593 |
| CCCCACAG | 0.172 ± 0.025 |
| TCGGTACA | 0.219 ± 0.0249 |
| ACACCCGT | 0.4709 ± 0.00247 |
| ATGTGTAA | 0.225 ± 0.00674 |
| CAGGATAC | 0.168 ± 0.0209 |

| Sequence | binding signal [E-score] |
| --- | --- |
| GGGTATAA | 0.152 ± 0.0231 |
| GAACACAC | 0.319 ± 0.0348 |
| CCCTCTGA | 0.153 ± 0.0264 |
| CCGAGTCA | 0.157 ± 0.00701 |
| CACGGACA | 0.298 ± 0.0109 |
| CTTGATAC | 0.195 ± 0.0457 |
| GCACCCCC | 0.311 ± 0.046 |
| ATATACCC | 0.2382 ± 0.000608 |
| ATAGGTGC | 0.193 ± 0.00788 |
| GGATCTGA | 0.194 ± 0.0532 |
| ACCCTGTG | 0.207 ± 0.0277 |
| CGGTGTCC | 0.489 ± 0.00456 |
| CCATGGGA | 0.153 ± 0.052 |
| CACCAAGC | 0.26 ± 0.0355 |
| CGCACCAG | 0.17 ± 0.0676 |
| GGGAGTAA | 0.225 ± 0.0261 |
| ACACTCCA | 0.373 ± 0.0149 |
| CACCCTAC | 0.387 ± 0.01 |
| CTCGCCCC | 0.173 ± 0.0101 |
| GGACACCA | 0.4831 ± 0.00245 |
| AAGGTATC | 0.251 ± 0.0701 |
| ACAAGGTC | 0.218 ± 0.0287 |
| GTGTCTCA | 0.371 ± 0.00405 |
| AACGAACA | 0.208 ± 0.0231 |

| Sequence | binding signal [E-score] |
| --- | --- |
| CACACATA | 0.15 ± 0.0738 |
| CCCTTAAC | 0.152 ± 0.0479 |
| CACCTGCA | 0.213 ± 0.0191 |
| ATGGTACA | 0.18 ± 0.0214 |
| CACGCACA | 0.262 ± 0.00327 |
| CCCACGGA | 0.161 ± 0.00447 |
| AGTGTACC | 0.414 ± 0.00528 |
| CAGTGTCG | 0.444 ± 0.0154 |
| AGGTGTGA | 0.4098 ± 0.00286 |
| CACGCTTC | 0.24 ± 0.0251 |
| CCCCCCCG | 0.218 ± 0.0264 |
| CCCCAGGA | 0.173 ± 0.00623 |
| CCCAGACA | 0.16 ± 0.0032 |
| TGCGAACA | 0.158 ± 0.012 |
| ATGATCCC | 0.251 ± 0.0242 |
| ATTGCGTG | 0.183 ± 0.0294 |
| ACCCCCGT | 0.273 ± 0.0189 |
| CACGTCGA | 0.177 ± 0.0103 |
| ACACAAGG | 0.155 ± 0.0571 |
| ACCAGAGT | 0.16 ± 0.0333 |
| CACGTCCC | 0.165 ± 0.0267 |
| TACACCAA | 0.4751 ± 0.00401 |
| AGGGATAC | 0.165 ± 0.0372 |
| CTAGTGTC | 0.4067 ± 0.00058 |

| Sequence | binding signal [E-score] |
| --- | --- |
| GTGTCAGA | 0.4533 ± 0.00139 |
| CGGTGTCA | 0.4918 ± 0.00175 |
| ACATGACA | 0.179 ± 0.0207 |
| GTACCTAC | 0.152 ± 0.0312 |
| ACGGGAGT | 0.186 ± 0.00625 |
| CTCCCGCA | 0.155 ± 0.0331 |
| CACCCCCC | 0.341 ± 0.0318 |
| ATAACTCC | 0.181 ± 0.0433 |
| CCGCGACA | 0.241 |
| CCCTAAGA | 0.276 ± 0.0324 |
| ACCAACGA | 0.187 ± 0.00325 |
| ATTACACA | 0.291 ± 0.00197 |
| CGTTGGTA | 0.151 ± 0.00584 |
| CACAGGTG | 0.307 ± 0.0159 |
| GGCACACC | 0.351 ± 0.0301 |
| ACACTAAT | 0.333 ± 0.0159 |
| GATATCCC | 0.193 ± 0.0406 |
| GGGGTCCA | 0.268 ± 0.0349 |
| CTGATACA | 0.24 ± 0.00405 |
| ACCGAACA | 0.196 ± 0.0386 |
| TGTGTTAA | 0.171 ± 0.00303 |
| ACACCGAC | 0.475 ± 0.00507 |
| ACAAGTGT | 0.344 ± 0.0292 |
| GTCGTACA | 0.26 ± 0.00478 |

| Sequence | binding signal [E-score] |
| --- | --- |
| GGGTAATA | 0.264 ± 0.00387 |
| ATAGTGTA | 0.391 ± 0.0352 |
| TACACCTA | 0.47 ± 0.00841 |
| ACCCAGAA | 0.179 ± 0.00761 |
| GGATCACC | 0.203 ± 0.0315 |
| GGGGTCGA | 0.298 ± 0.0393 |
| AACACCAA | 0.46725 ± 0.00029 |
| ACTCCTGA | 0.206 ± 0.00412 |
| CTATACAC | 0.379 ± 0.0172 |
| CCCAGGCG | 0.167 ± 0.0378 |
| GGTGTTAA | 0.475 ± 0.00681 |
| ACCACGGA | 0.178 ± 0.0145 |
| CACCACAC | 0.426 ± 0.00815 |
| ACTACCCG | 0.204 ± 0.0121 |
| CCAACACC | 0.47 ± 0.00509 |
| GGGGTAAC | 0.293 ± 0.0173 |
| AGAACACG | 0.356 ± 0.0118 |
| CCCCCAAC | 0.17 ± 0.0237 |
| GGGGTACC | 0.247 ± 0.0225 |
| ACGAGTTA | 0.205 ± 0.00221 |
